Test results from PubChem BioAssay (EPA / NIEHS).
Where “and” joins values, the source holds several entries; their conditions need not be identical. Equal values may be shown once. Some compounds were tested as several samples or in several runs, with calls that do not always agree. Calls of active or inactive are those of the source. How the source made its calls: active means hit-call score of the fitted dose curve at least 0.9, where 1 is the maximum; inactive means score below 0.9.

What was measured:
Conditions in all cases: primary human HUVEC with PBMC; actives raise or lower the signal
[1] = read-out: Interleukin-1 alpha (IL1a), IL1A (gene 3552); assay: BSK_LPS_IL1a: BioMAP Diversity Plus: LPS Assay for Interleukin-1 alpha (IL1a) Biomarker Activity (AID 2283080)
In short: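 Readout is IL-1a level by ELISA, 24 h post-dose, fitted as gain or loss relative to DMSO. System: LPS-activated human primary co-culture of vascular endothelium and peripheral blood mononuclear cells, with parallel SRB total-protein cytotoxicity.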

[2] = read-out: Monocyte Chemoattractant Protein-1 (MCP1), CCL2 (gene 6347); assay: BSK_LPS_MCP1: BioMAP Diversity Plus: LPS Assay for Monocyte Chemoattractant Protein-1 (MCP1) Biomarker Activity (AID 2283081);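 on AC50: secreted MCP-1 protein quantified by ELISA in culture supernatant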
In short: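 Secreted MCP-1 read by ELISA at 24 h post-dosing in an LPS-activated co-culture of endothelial cells with peripheral blood mononuclear cells. Fits run in both directions, DMSO as baseline; parallel SRB staining tracks overt cytotoxicity.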

[3] = BSK_LPS_PGE2: BioMAP Diversity Plus: LPS Assay for Prostaglandin E2 (PGE2) Biomarker Activity (AID 2283082);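 on AC50: secreted prostaglandin E2 measured by ELISA in LPS-stimulated co-culture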
In short: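 HUVEC plus human PBMC co-culture stimulated with LPS; secreted PGE2 quantified by ELISA 24 h after chemical dosing. Activity fitted bidirectionally against DMSO baseline; parallel SRB staining (0.1% SRB after 10% TCA fixation, 560 nm) flags overt cytotoxicity.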

[4] = read-out: Macrophage colony-stimulating factor (MCSF), CSF1 (gene 1435); assay: BSK_LPS_MCSF: BioMAP Diversity Plus: LPS Assay for Macrophage colony-stimulating factor (MCSF) Biomarker Activity (AID 2283083)
In short: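 Bidirectional fitting against DMSO was applied to M-CSF levels read by ELISA at 24 h post-dose. The system pairs human umbilical vein endothelium with peripheral blood mononuclear cells; parallel SRB staining tracked cytotoxicity.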

[5] = read-out: Tissue Factor, F3 (gene 2152); assay: BSK_LPS_TissueFactor: BioMAP Diversity Plus: LPS Assay for Tissue Factor Biomarker Activity (AID 2283084)
In short: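 Compound was added to an endothelial cell/PBMC co-culture, and after 24 h tissue factor (CD142) was read by ELISA. Gain or loss of signal was fitted against a DMSO baseline, and parallel SRB staining (560 nm) tracked overt cytotoxicity.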

[6] = read-out: Tumor necrosis factor (Homo sapiens) (UniProt P01375); assay: BSK_LPS_TNFa: BioMAP Diversity Plus: LPS Assay for Tumour Necrosis Factor alpha (TNFa) Biomarker Activity (AID 2283085);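 on AC50: TNFa protein level quantified by ELISA in the co-culture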
In short: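 Human umbilical vein endothelial cells co-cultured with PBMC and stimulated with LPS. TNFa was measured by ELISA 24 h after chemical dosing, fitted bidirectionally relative to DMSO.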

[7] = read-out: Vascular cell adhesion molecule 1 (VCAM1), VCAM1 (gene 7412); assay: BSK_LPS_VCAM1: BioMAP Diversity Plus: LPS Assay for Vascular cell adhesion molecule 1 (VCAM1) Biomarker Activity (AID 2283086)
In short: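 Human umbilical vein endothelial cells co-cultured with PBMC and stimulated with LPS; VCAM-1 measured by ELISA 24 h after dosing. Bidirectional curve fitting against DMSO baseline; cytotoxicity tracked in parallel by SRB total-protein staining.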

CD38, CD38 (gene 952) = assay: BSK_SAg_CD38: BioMAP Diversity Plus: SAg Assay for CD38 Biomarker Activity (AID 2283087)
In short: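 Human HUVEC plus PBMC co-culture stimulated with superantigen; CD38 measured by ELISA 24 h after chemical dosing. Fluorescence read-out, bidirectional fit against DMSO; cytotoxicity tracked in parallel by SRB and Alamar Blue.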

CD40, CD40 (gene 958) = assay: BSK_SAg_CD40: BioMAP Diversity Plus: SAg Assay for CD40 Biomarker Activity (AID 2283088)
In short: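 CD40 is measured by fluorescence ELISA in an endothelial/PBMC primary human co-culture at 24 h post-dose. Fitting is bidirectional, DMSO baseline. Parallel SRB staining (560 nm) flags cytotoxicity.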

CD69, CD69 (gene 969) = assay: BSK_SAg_CD69: BioMAP Diversity Plus: SAg Assay for CD69 Biomarker Activity (AID 2283089);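 on AC50: cell surface CD69 protein quantified by ELISA with fluorescence detection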
In short: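 ELISA, fluorescence read-out: CD69 on human umbilical vein endothelial cell + PBMC co-culture, 24 h post-dosing. Gain or loss of signal fitted bidirectionally against DMSO baseline.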

Measured: AC50

Tumor necrosis factor (Homo sapiens), sequence (P01375 whole entry, looked up): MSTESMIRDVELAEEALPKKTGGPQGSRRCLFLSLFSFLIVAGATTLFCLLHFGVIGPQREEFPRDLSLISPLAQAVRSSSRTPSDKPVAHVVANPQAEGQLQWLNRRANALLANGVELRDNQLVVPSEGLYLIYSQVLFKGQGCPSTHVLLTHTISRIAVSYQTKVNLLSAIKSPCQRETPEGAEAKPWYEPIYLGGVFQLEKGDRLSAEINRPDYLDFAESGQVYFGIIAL

Nc1ccc(-c2ccc(N)cc2)cc1
active: [3] 8.27 µM
inactive: all other assays above

Cc1ccc(O)c(C)c1
active: [3] 3.27 µM | [7] 4.7 µM
inactive: all other assays above

Oc1c(Cl)c(Cl)c(Cl)c(Cl)c1Cl
inactive: [1] | [3] | [5] | [6]
active: [1] 34.4 µM | [2] 2.92 µM and 30.4 µM | [3] 4.98 µM | [4] 10.2 µM and 25.5 µM | [5] 32.4 µM | [6] 20 µM | [7] 10.2 µM and 14.6 µM | CD38, CD38 (gene 952) 27.7 µM | CD40, CD40 (gene 958) 10.2 µM and 24.1 µM | CD69, CD69 (gene 969) 10.2 µM and 19.8 µM

O=C(O)C(F)(F)C(F)(F)C(F)(F)C(F)(F)C(F)(F)C(F)(F)C(F)(F)C(F)(F)F
inactive: [1] | [2] | [4] | [5] | [6] | [7] | CD38, CD38 (gene 952) | CD40, CD40 (gene 958) | CD69, CD69 (gene 969)
active: [1] 44.1 µM | [2] 47.9 µM and 58.4 µM | [3] 20 µM and 19.9 µM and 14.8 µM | [7] 51.5 µM and 54.3 µM | CD38, CD38 (gene 952) 49.6 µM and 47 µM | CD40, CD40 (gene 958) 30 µM | CD69, CD69 (gene 969) 42.7 µM and 43.5 µM

CCOP(=S)(OCC)SCSC(C)(C)C
active: [6] 35.2 µM
inactive: all other assays above

Oc1ccc(Cl)cc1Cl
inactive: all assays above

CCNc1nc(NC(C)C)nc(SC)n1
active: [6] 5.99 µM | CD38, CD38 (gene 952) 14.9 µM
inactive: all other assays above

Clc1ccc(Cl)cc1
inactive: all assays above

Cc1ccccc1[N+](=O)[O-]
inactive: all assays above

CC(c1ccc(O)cc1)(c1ccc(O)cc1)c1ccc(O)cc1
active: [2] 20 µM | [3] 34.6 µM | [4] 26.4 µM | [6] 32.6 µM | [7] 16.2 µM | CD38, CD38 (gene 952) 24.5 µM | CD40, CD40 (gene 958) 20.5 µM | CD69, CD69 (gene 969) 20 µM
inactive: [1] | [5]

O=C(NC(=O)c1c(F)cccc1F)Nc1cc(Cl)c(OC(F)(F)C(F)F)c(Cl)c1
active: [6] 0.401 µM
inactive: all other assays above

CO/C=C(/C(=O)OC)c1ccccc1COc1cccc(C(F)(F)F)n1
active: [2] 4.01 µM | [4] 12 µM | [6] 0.783 µM | [7] 13.4 µM | CD38, CD38 (gene 952) 6.48 µM | CD40, CD40 (gene 958) 7.75 µM | CD69, CD69 (gene 969) 5.07 µM
inactive: [1] | [3] | [5]

CC(C)(O)C(=O)Nc1ccc([N+](=O)[O-])c(C(F)(F)F)c1
active: [3] 0.024 µM | [4] 23.1 µM
inactive: all other assays above

NS(=O)(=O)C(F)(F)C(F)(F)C(F)(F)C(F)(F)C(F)(F)C(F)(F)C(F)(F)C(F)(F)F
inactive: [2] | [3] | [5] | [7]
active: [1] 32.1 µM and 48.7 µM and 52.2 µM | [2] 55.7 µM and 57.3 µM | [3] 52.2 µM and 51.9 µM | [4] 30.9 µM and 54.9 µM and 51.8 µM | [5] 44.6 µM | [6] 28.6 µM and 49.6 µM and 49.3 µM | [7] 53.8 µM and 46.6 µM | CD38, CD38 (gene 952) 27.8 µM and 43.8 µM and 42.4 µM | CD40, CD40 (gene 958) 27.7 µM and 46.1 µM and 45.8 µM | CD69, CD69 (gene 969) 27.4 µM and 40.8 µM and 43.4 µM

CCCCCCCCCC[N+](C)(C)CCCCCCCCCC
active: [1] 3.75 µM | [2] 4.16 µM | [3] 3.88 µM | [4] 3.79 µM | [5] 4.31 µM | [6] 3.79 µM | [7] 7.43 µM | CD38, CD38 (gene 952) 2.38 µM | CD40, CD40 (gene 958) 4.45 µM | CD69, CD69 (gene 969) 4.61 µM
